# In the library only some 0.43% were active in any assay of this set; here they are far more common.
# GLA inh pH 4.5 – inhibitors of human alpha-galactosidase A at pH 4.5. P06280. purified enzyme, 4-MU-alpha-Gal fluorescence, pH 4.5. activity change, negative = inhibition, % at 105 µM. 230,000 tested, under 10 active. AID 1467;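 note: 0% = full activity with enzyme and -100% = basal without enzyme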
# Target sequence (P06280 whole entry, looked up): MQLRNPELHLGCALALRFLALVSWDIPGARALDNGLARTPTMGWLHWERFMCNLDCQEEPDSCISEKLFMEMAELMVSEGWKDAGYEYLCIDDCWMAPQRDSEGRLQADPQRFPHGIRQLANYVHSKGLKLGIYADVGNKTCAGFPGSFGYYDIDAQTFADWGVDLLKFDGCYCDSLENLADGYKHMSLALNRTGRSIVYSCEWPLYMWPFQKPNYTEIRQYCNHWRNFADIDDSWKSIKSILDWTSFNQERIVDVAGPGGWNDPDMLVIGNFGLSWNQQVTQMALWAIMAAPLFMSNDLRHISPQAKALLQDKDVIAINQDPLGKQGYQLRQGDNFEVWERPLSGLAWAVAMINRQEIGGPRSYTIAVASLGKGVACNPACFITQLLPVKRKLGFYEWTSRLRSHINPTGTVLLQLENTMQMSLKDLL
# aGal spleen mod – inhibitors or activators of human alpha-galactosidase in spleen homogenate | P06280 | human spleen homogenate, 4MU-alpha-Gal fluorescence, 40 min | Potency, µM (series often up to 80 µM), without a hit: at the top dose activity change, negative = inhibition, hits mostly inhibitors | 0.008% of 240,000 active | AID 2107;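 note: potency is the fitted concentration of half-maximal effect; 0% = enzyme with vehicle and -100% = no enzyme basal signal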
#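 Human spleen homogenate (1 ug) as enzyme source, 4-methylumbelliferyl-alpha-D-galactopyranoside 1 mM final, citrate/phosphate pH 5.0 with 0.01% Tween-20. Compounds 40 min at 37C, NaOH/glycine stop; fluorescence Ex 365/Em 440, Hill-fit AC50.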
# N370S GC mod – N370S glucocerebrosidase modulation, Gaucher chaperone candidate; 0.092% of 330,000 active; P04062; N370S GC spleen homogenate, 4MU-glucoside fluorescence; AID 2101; Potency, µM (doses to about 59.4 µM), inactives show top-dose activity change, negative = inhibition, usual class: inhibitors;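 note: potency is the fitted concentration of half-maximal effect; 0% = full enzyme activity and -100% = no enzyme basal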
# aGlu spleen mod – inhibitors or activators of human alpha-glucosidase in spleen homogenate | P10253 | human spleen homogenate, 4-MU-alpha-glucoside fluorescence | Potency, µM (titrated, usually from 79.9 µM), without a hit: at the top dose activity change, negative = inhibition, usual class: inhibitors | 0.006% of 240,000 active | AID 2112;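 note: potency is the fitted concentration of half-maximal effect; 0% = enzyme with vehicle and -100% = no enzyme basal signal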
#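 Human spleen homogenate (1 ug) incubated with compounds and 1 mM 4-methylumbelliferyl-alpha-D-glucopyranoside in pH 5.0 citrate/phosphate buffer, 37 C, 40 min. Stopped at pH 10; 4-MU fluorescence (Ex 365/Em 440 nm); AC50 by Hill fit.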
# GAA inh – blocks human lysosomal alpha-glucosidase. AID 1466. purified human GAA, 4-MU-alpha-glucoside fluorescence. Potency, µM (highest dose often 76.9 µM), for the others: top-dose activity change, negative = inhibition, hits mostly inhibitors. 0.005% of 200,000 active;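 note: potency is the fitted concentration of half-maximal effect; plate controls were uninhibited enzyme wells for no effect and no-enzyme background for full effect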
#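 Compounds are titrated up to 77 uM against 4 nM human enzyme. Substrate 4-methylumbelliferyl-alpha-D-pyranoside (400 uM) reacts 20 min at room temperature in pH 5.0 buffer; liberated 4-methylumbelliferone is read at 440 nm.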
# GAA glycogen mod – GAA glycogen-cleavage inhibition or activation. recombinant GAA, glycogen substrate, Amplex Red glucose oxidase fluorescence. 0.38% of 300,000 active. Potency, µM (highest dose often 76.4 µM), for the others: at the highest dose activity change, negative = inhibition, actives largely listed as inhibitors. P10253;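 note: potency is the fitted concentration of half-maximal effect; 0% = full enzyme reaction and -100% = no-enzyme basal signal; the screen sought inhibitors and activators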
#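 Recombinant human alpha-glucosidase (4 nM final) hydrolysed bovine liver glycogen (30 ug) for 40 min at 37 C in pH 5.0 citrate/phosphate with 0.01% Tween-20. Released glucose detected by glucose oxidase/Amplex Red, Ex 573/Em 610 nm. Compounds up to 77 uM; AC50 from Hill fits.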
# * marks the source's active call; other numbers are inactive results; ? = inconclusive; . = no result given; [ ] = remark or other dose. Calls come from the whole dose curve; as a rule, active = well fitted curve in the direction sought with a large enough effect; inconclusive = small, poorly fitted or top-dose-only effect, or another doubt; inactive = no such curve, though single readings can be large; an effect the other way counts as inactive or inconclusive.
SMILES,GLA inh pH 4.5,aGal spleen mod,N370S GC mod,aGlu spleen mod,GAA inh,GAA glycogen mod
CCc1nnc(N/N=C/c2c(C)[nH]c3ccccc23)n1N,4,6%,6%,0%,8%,7.9µM*
O=C(O)[C@H](Cc1c[nH]c2ccccc12)N1C(=O)C2=CCCC=C2C1=O,.,1%,-4%,-1%,.,.
CC1CCC2C(=O)N3C(CCC(C)[C@@H]3c3ccc(-c4ccco4)cc3)C(=O)N2C1c1cccc(N2CCCC2=O)c1 (some centres undefined),.,21%[17.5 µM],-5%[12.8 µM],16%[17.4 µM],.,.
Cn1cc(CN(CCCN2CCOCC2)C(=S)Nc2cccc(Cl)c2)c2ccccc21,-2,3%,10µM*,-2%,1%,-20%
C=CC1=C2C=C(C3CC3)N(C3CCCC3)C=C2C(=O)C(C)(OC(=O)c2ccco2)C1=O (centres undefined),9,0%[17.5 µM],-1%[12.8 µM],-7%[17.4 µM],.,.
O=C1NC(=O)/C(=C\c2ccc(O)cc2O)S1,1,-3%,-14%,-14%,?,2.8µM*
O=c1oc2ccc(Cl)cc2nc1/C=C(\O)c1ccco1,-8,5%,-14%,1%,.,7.1µM*
O=[N+]([O-])c1ccccc1/C=N\Nc1nccs1,.,.,-9%,.,.,.
Cc1c(NCc2cc(Cl)cc(Cl)c2O)c(=O)n(-c2ccccc2)n1C,-4,2%,8%,-2%,-13%,10µM*
COc1ccc(CCN2CC(C(=O)NCc3ccc(F)cc3)CC2=O)cc1OC (centres undefined),-4,2%,10%,7%,.,-1%
COc1cc(/C=C2\N=C3CCCCCN3C2=O)ccc1O,-10,-2%,-17%,-9%,-10%,-25%
O=C(NNS(=O)(=O)c1ccccc1)c1cc2cc3ccccc3nc2s1,-5,2%,-6%,-6%,6%,22µM*
COc1ccc(OC)c(Cc2nnc(CCC(=O)NCc3ccc(C)s3)o2)c1,3,-3%,7%,-3%,3%,10µM*
COc1cccc(-n2cc(C(=O)NCc3ccccc3OC)c3ccccc3c2=O)c1,.,.,.,.,.,40µM*
O=C(NC1CCCC1)C(c1ccncc1)N(Cc1cccs1)C(=O)c1csnn1 (centres undefined),-4,-6%,2%,5%,-10%,20µM*
COc1cccc(CN(C)c2nc(-c3cccs3)nc3ccccc23)c1,-2,-9%,1.6µM*,-3%,-12%,10%
CCOC(=O)CCN1C(=O)[C@H]2[C@H]3[C@H](O)[C@H](O)C/C(=N/NC(=O)OCC)[C@H]3CC[C@@H]2C1=O,.,-9%[17.5 µM],-16%[12.8 µM],2%[17.4 µM],.,.
CO[C@@H]1COC(=O)CCC[C@@H](C)[C@H](OC)COC(=O)[C@H](Cc2ccccc2)NC(=O)C/C=C\[C@H]1C,.,0%[17.5 µM],-1%[12.8 µM],6%[17.4 µM],.,.
CC(C)N1C(=O)CC(Nc2ccc(N3CCOCC3)cc2)C1=O (centres undefined),-13,1%,.,-2%,-6%,25µM*
NNC(=O)c1cc2sccc2s1,-8,-7%,7%,-2%,2%,25µM*
C=C(C)c1cccc(C(C)(C)NC(=O)Nc2ccc(C(N)=O)cc2)c1,3,2%,-2%,3%,0%,5%
CN1CCc2cccc3c2[C@@H]1Cc1ccc(O)c(O)c1-3,-3,-5%,-1%,-4%,?,3.5µM*
Cc1nnc(N/N=C/c2cc([N+](=O)[O-])c(N3CCC(C)CC3)cc2N2CCC(C)CC2)n1N,-11,1%,-14%,-7%,?,31µM*
CC(C)(C)NC(=O)C(c1ccncc1)N(Cc1cccs1)C(=O)c1csnn1 (centres undefined),5,-2%,14%,-2%,.,?
COc1ccc(-c2nc3cnccn3c2Nc2ccc(C)cc2)cc1,-8,5%,?,-22%,2%,7.1µM*
CSC1=N/C(=C\c2ccccc2Cl)C(=O)N1N(C)C,-3,-20%,-3%,0%,?,6%
CC[C@H](C)[C@H](NC(=O)CNC(=O)[C@H](CCCNC(=N)N)NC(=O)[C@H](CO)NC(=O)[C@H](C)NC(=O)[C@H](Cc1ccc(O)cc1)NC(=O)[C@H](Cc1c[nH]c2ccccc12)NC(=O)[C@H](C)NC(=O)[C@@H]1CCCN1C(=O)[C@H](CC(N)=O)NC(=O)[C@@H](NC(=O)[C@H](CC(=O)O)NC(=O)[C@@H]1CCCN1C(=O)[C@@H](NC(=O)[C@H](CCCNC(=N)N)NC(=O)[C@@H](NC(=O)[C@H](CCC(=O)O)NC(=O)[C@H](CCSC)NC(=O)[C@H](CO)NC(=O)[C@H](Cc1cnc[nH]1)NC(=O)[C@H](CCCNC(=N)N)NC(=O)[C@H](Cc1cnc[nH]1)NC(=O)[C@@H](NC(=O)[C@H](CCCNC(=N)N)NC(=O)[C@@H](N)CO)[C@@H](C)O)[C@@H](C)CC)[C@@H](C)O)[C@@H](C)CC)C(=O)N[C@@H](CCCNC(=N)N)C(=O)N1CCC[C@H]1C(=O)N[C@H](C(=O)NCC(=O)N[C@@H](CCCNC(=N)N)C(=O)N[C@@H](Cc1ccccc1)C(N)=O)C(C)C,.,-13%,-4%,-12%,.,.

# Screening data: PubChem, National Center for Advancing Translational Sciences (NCATS)
